Experimental findings from PubChem BioAssay (NCATS) are described below.

A short description of assay [1]: S16 Schwann cell PMP22 intronic element firefly luciferase assay (AID 624032). Further: nearly all actives have a fitted effect of over 30% in size. Further: potency means the concentration at half of the fitted maximal effect. The essentials:
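Luciferase reporter of PMP22 intronic-element expression in stably transfected S16 rat Schwann cells, read by ONE-Glo luminescence after 24 h compound exposure at 37 C. Activity scaled between DMSO (0%) and positive-control PTC124; concentration-effect curves quality-classified.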

A short description of assay [2]: S16 Schwann cell PMP22 intronic element beta-lactamase assay (AID 624044; calls by dose curve;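 further: 0% = DMSO and -100% = potassium clavulanate positive control; nearly all actives have a fitted effect of over 15% in size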). The essentials:
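Rat S16 Schwann cells with beta-Lac driven by a PMP22 intronic element, compound-treated 24 h at 37 °C. LiveBLAzer FRET B/G read: 460 nm normalized to potassium clavulanate vs DMSO; 535 nm FRET as viability; concentration-effect curves classified.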

A short description of assay [3]: qHTS of Trypanosoma Brucei Inhibitors: LOPAC Validation (AID 624147). Further: 0% is about no effect. The essentials:
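Glycolytic pyruvate kinase of T. brucei was incubated with substrate, test compound and 130 uM ADP for 45 minutes at room temperature. Luminescent Kinase-Glo Plus signal was measured after 10 minutes.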
A general note: In qHTS, concentration-response curves come from the screen itself.

For assay [4], the target named is Glucagon-like peptide 1 receptor (Homo sapiens) (UniProt P43220). In words: qHTS of GLP-1 Receptor Agonists: LOPAC Validation (AID 624148).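 Further: luminescence from a luciferase reporter switched on by cAMP; 0% is about no effect; higher luminescence signal means agonism.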 The essentials: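 Agonism scored as increased luciferase luminescence driven by cAMP in HEK293 clones carrying GLP-1R. Cells settled 12 hours, received compound for 4-6 hr at 37 deg C, 5% CO2, and were read after 12 min detection reagent at RT.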
Glucagon-like peptide 1 receptor (Homo sapiens), sequence (P43220 whole entry, looked up): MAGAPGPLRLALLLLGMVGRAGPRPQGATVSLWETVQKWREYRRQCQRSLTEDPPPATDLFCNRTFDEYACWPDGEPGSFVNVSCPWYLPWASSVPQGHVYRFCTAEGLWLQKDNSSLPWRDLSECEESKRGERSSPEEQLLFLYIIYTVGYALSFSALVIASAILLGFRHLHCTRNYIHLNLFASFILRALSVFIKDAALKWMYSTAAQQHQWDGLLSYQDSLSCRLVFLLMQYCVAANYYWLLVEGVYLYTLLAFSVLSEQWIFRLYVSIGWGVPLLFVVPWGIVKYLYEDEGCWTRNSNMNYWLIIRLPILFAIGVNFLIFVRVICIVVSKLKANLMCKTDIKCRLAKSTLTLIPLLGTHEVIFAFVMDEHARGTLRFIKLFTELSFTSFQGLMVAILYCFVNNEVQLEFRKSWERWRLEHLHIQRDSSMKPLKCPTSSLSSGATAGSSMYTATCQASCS

Assay [5] can be described thus: qHTS of Nrf2 Activators: LOPAC Validation (AID 624149). Further: 0% is about no effect. The essentials:
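AREc32 cells carrying an ARE-driven firefly luciferase were grown overnight in OPTI-MEM with 5% FBS, then exposed to compounds for 24 hr at 37 deg C. Luciferase signal was read after 30 min with Steady-Glo at RT.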

Assay [6] in a line: qHTS assay for small molecule agonists of the antioxidant response element (ARE) signaling pathway (AID 651741; active means well fitted activation curve with a large enough effect in the signal ratio; the % refers to the signal ratio; further: potency means the concentration at half of the fitted maximal effect; on activation: % of control where 0% means no effect). An outline of the steps: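 Seeding 2,000 ARE-bla HepG2 cells per well preceded a 5 h incubation at 37 C/5% CO2 and a 16 h compound exposure at 37 C. Beta-lactamase reporter activity was then quantified by fluorescence after 2 h with LiveBLAzer B/G FRET substrate.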

Assay [7] in a line: qHTS assay for small molecule activators of the p53 signaling pathway (AID 651743; active means well fitted activation curve with a large enough effect in the signal ratio, not every such curve was filed as active; the % refers to the signal ratio; further: series mostly up to about 92 µM; % of control where 0% means no effect). The note with it: HCT-116 p53RE-bla, beta-lactamase FRET ratio, 16 h; active compounds read high. An outline of the steps:
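Screen for p53 pathway agonists uses stably transfected p53RE-bla HCT-116 cells, 4,000 per well, treated 16 h at 37 C with compounds in DMSO.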

Assay [8] is described as follows: qHTS assay for small molecule activators of the nuclear factor-kappa B (NF-kB) signaling pathway (AID 651749; active means well fitted activation curve with a large enough effect in the signal ratio; the % refers to the signal ratio; further: series mostly up to about 77 µM; % of control where 0% means no effect). The note with it: NF-kB-bla ME-180 cells, beta-lactamase FRET ratio, 16 h; activation: active compounds read high. The essentials: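 Stably transfected ME-180 line; NF-kB response element upstream of beta-lactamase. Treatment: compound or DMSO, 16 hr. Detection: fluorescent FRET substrate.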

The target in assay [9] is Tumor necrosis factor (Homo sapiens) (UniProt P01375). In words: qHTS assay to identify small molecules that stimulate Tumor Necrosis Factor-alpha (TNF-alpha) secretion (AID 651757; active means well fitted curve in the direction sought with a large enough effect in the signal ratio; the % refers to the signal ratio; further: 0% is about no effect). The essentials:
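THP-1 cells were exposed to compounds for 17 hrs at 37 C, after which secreted TNF-alpha was measured by homogeneous HTRF (TR-FRET) using cryptate- and XL665-labeled anti-TNF-alpha antibodies, read after 3 hr at room temperature.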

Assay [10] in a line: HTS Assay for Allosteric Antagonists of the Human D2 Dopamine Receptor: Hit Validation in HTRF (AID 624455).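 Further: stable D1 dopamine receptor cell line scored for blocking the D1 response; on the % scale 0 is the no-effect control and ±100 the full control effect.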 An outline of the steps:
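Hits were examined in an HTRF assay using cells stably expressing the D1 dopamine receptor, scoring inhibition of the D1-mediated response. The preceding primary screen tracked calcium flux after an EC80 dopamine addition in force-coupled, inducible Hek293 Trex D2 cells.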
In general terms: In TR-FRET formats the signal depends on donor and acceptor labels being close together.

Assay [11] has as its target Glutaminase kidney isoform, mitochondrial (Homo sapiens) (UniProt O94925). Description: qHTS for Inhibitors of Glutaminase (GLS): LOPAC Validation (AID 624146).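 Further: glutamate product detected by oxidase and peroxidase coupled Amplex red fluorescence gain; series mostly up to about 46 µM; on the % scale 0 is the no-effect control and ±100 the full control effect; nearly all actives have a fitted effect of over 60% in size.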 An outline of the steps:
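hKGA; 45 mM KH2PO4 pH 8.2 + 0.02% Tween-20; cpd via pin tool; 1 mM Gln soln; GluOx/HRP/Amplex Red; RT 30 min; fluor. t0 & final.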

Assay [12] can be described thus: qHTS assay for small molecule disruptors of the mitochondrial membrane potential - 5 hr assay (AID 651755; calls by dose curve; further: potency means the concentration at half of the fitted maximal effect; nearly all actives have a fitted effect of over 40% in size). An outline of the steps: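 HepG2, 2,000 cells/well, overnight attach; cpd or DMSO 5 hr, 37C/5% CO2; Mito-MPS 30 min 37C; fluor 490/535 + 540/590 nm.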
Assay [13] in a line: qHTS assay for small molecule disruptors of the mitochondrial membrane potential - 1 hr assay (AID 651754; calls by dose curve; further: potency means the concentration at half of the fitted maximal effect; nearly all actives have a fitted effect of over 35% in size). The essentials: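 HepG2 cells, attached overnight at 37C, were exposed to compound or DMSO vehicle for 1 hr at 37C, 5% CO2, then stained with Mito-MPS dye for 30 min. Red aggregate versus green monomer fluorescence reports membrane potential.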

“And” between values parts separate entries of the source, which are not always exact repeats. Equal entries are not always repeated. Results filed as inconclusive are left out. The source made the active and inactive calls. Unless noted, the call rests on the fitted dose curve; in most records, active means well fitted curve in the direction sought with a large enough effect; inconclusive means small, poorly fitted or top-dose-only effect, or another doubt; inactive means no such curve, though single readings can be large; an effect the other way counts as inactive or inconclusive.

Glutaminase kidney isoform, mitochondrial (Homo sapiens), sequence (O94925 whole entry, looked up, canonical isoform): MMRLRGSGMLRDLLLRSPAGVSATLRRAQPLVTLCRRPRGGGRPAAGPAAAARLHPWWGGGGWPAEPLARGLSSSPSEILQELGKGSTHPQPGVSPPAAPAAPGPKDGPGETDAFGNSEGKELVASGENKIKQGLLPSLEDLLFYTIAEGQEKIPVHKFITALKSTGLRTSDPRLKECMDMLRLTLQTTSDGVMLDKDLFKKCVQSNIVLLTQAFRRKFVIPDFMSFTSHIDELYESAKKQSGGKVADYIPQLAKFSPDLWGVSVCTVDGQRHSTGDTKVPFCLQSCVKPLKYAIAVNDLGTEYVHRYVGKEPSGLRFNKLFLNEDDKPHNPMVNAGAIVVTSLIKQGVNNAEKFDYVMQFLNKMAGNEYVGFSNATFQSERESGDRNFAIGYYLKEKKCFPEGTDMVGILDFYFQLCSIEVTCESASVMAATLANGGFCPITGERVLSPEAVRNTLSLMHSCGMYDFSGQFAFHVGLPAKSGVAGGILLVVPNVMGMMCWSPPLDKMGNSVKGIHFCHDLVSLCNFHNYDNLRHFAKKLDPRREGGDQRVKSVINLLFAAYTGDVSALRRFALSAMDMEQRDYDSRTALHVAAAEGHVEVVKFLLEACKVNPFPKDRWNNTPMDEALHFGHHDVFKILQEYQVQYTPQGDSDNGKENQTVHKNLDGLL
Tumor necrosis factor (Homo sapiens), sequence (P01375 whole entry, looked up): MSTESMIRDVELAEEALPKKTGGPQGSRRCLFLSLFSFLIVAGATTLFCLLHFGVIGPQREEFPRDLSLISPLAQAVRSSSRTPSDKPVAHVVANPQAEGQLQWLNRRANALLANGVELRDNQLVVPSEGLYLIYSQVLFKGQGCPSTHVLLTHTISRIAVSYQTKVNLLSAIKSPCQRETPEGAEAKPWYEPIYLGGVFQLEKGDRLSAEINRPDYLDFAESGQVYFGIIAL

As for `CSc1ccc2c(c1)N(CCC1CCCCN1C)c1ccccc1S2` (stereo not drawn), the Potency in assay [1] is 28.7 µM (active). Also, the Potency result in assay [2] was “inactive”. Besides, the result in assay [3], in assay [4] and in assay [5] was inactive.
For the molecule `Nc1ccc(S(=O)(=O)Nc2nccs2)cc1`, the Potency result in [1] and in assay [6] was “inactive” in each case. In addition, the activation in assay [7] was -5.45% (inactive); in assay [8], 0.351% (inactive). For the same molecule, the outcome in assay [9] was inactive.
With `CCOC(=O)c1ccc(O)cc1`, the Potency result in assay [1] and in assay [2] was “inactive” in each case. Moreover, the activation in assay [7] is -7.13% (inactive).
As to `CN(C)CCN(Cc1ccccc1)c1ccccn1`, the Potency result in [2] was “inactive”.
`NCCNCCNCCN`: the Potency entry in [1] and in assay [6] was “inactive” in each case. Also, the activation in assay [7] was -2.15% (inactive). Besides, in assay [9], the outcome was inactive.
Regarding `O=C(O)[C@@H]1CSCN1`, the Potency entry in [2] is “inactive”.
Same read-out and setting: for `Cc1cc(C(C#N)c2ccc(Cl)cc2)c(Cl)cc1NC(=O)c1cc(I)cc(I)c1O` (stereo not drawn) the value was “inactive”.
As for `CC1=C(CC(=O)O)c2cc(F)ccc2/C1=C\c1ccc(S(C)=O)cc1` (stereo not drawn), in [1], the Potency entry is “inactive”. Besides, the molecule was classed as inactive in assay [3], in assay [4], in [5] and in assay [10].
On to `Cc1cc2c(cc1S(N)(=O)=O)S(=O)(=O)CCC2`, for which the Potency entry in [1] and in assay [2] was “inactive” in each case.
Regarding `CCN(CC)CCSC(=O)C(c1ccccc1)c1ccccc1`, the Potency entry in [1] and in [2] was “inactive” in each case.
In the case of `C=Cc1c(C)c2cc3[nH]c(cc4nc(cc5nc(cc1[nH]2)C(C)=C5CCC(=O)O)C(CCC(=O)O)=C4C)c(C)c3C=C`, the Potency in assay [1] was 12.8 µM (active). The Potency entry in assay [2] and in assay [11] was “inactive” each time. Besides, the result in assay [3], in assay [4] and in assay [5] was inactive.
Turning to `CC1=C(/C=C/C(C)=C/C=C/C(C)=C/C(=O)O)C(C)(C)CCC1`, the Potency entry in assay [1] is “inactive”. For the same molecule, the call in assay [3], in assay [4], in assay [5] and in [10] was inactive. Further, in [6], the Potency is 54.5 µM (active). Further, the activation in assay [7] is 1.97% (inactive) and 6.17% (inactive); in [8], -2.87% (inactive) and -2.33% (inactive).
In the case of `CCCCOc1cc(C(=O)OCCN(CC)CC)ccc1N`, the Potency result in assay [1] and in assay [2] was “inactive” in each case.
With `CC(O)COc1ccccc1` (stereo not drawn), the Potency result in [1] and in [6] was “inactive” throughout. For the same molecule, the activation in assay [7] was 2.15% (inactive); in [8], -2.71% (inactive).
Consider `CCCCOC(=O)c1ccc(O)cc1`, for which the Potency entry in assay [1] and in assay [2] was “inactive” throughout. In addition, the Potency was 30.6 µM (active) in [6] and 37.6 µM (active) in assay [12]. Moreover, in assay [7], the activation was 1.4% (inactive) and -3.01% (inactive). In assay [9], the molecule was classed as inactive.
Consider `OCCN1CCN(CCCN2c3ccccc3Sc3ccc(Cl)cc32)CC1`, for which the Potency entry in [1] and in assay [2] was “inactive” throughout. The outcome in assay [3], in assay [4] and in [5] was inactive.
On to `CC(C(O)c1ccc(O)cc1)N1CCC(Cc2ccccc2)CC1` (stereo not drawn), for which the Potency in assay [1] was 25.6 µM (active). The Potency result in assay [11] was “inactive”. Also, the molecule was called inactive in assay [3], in assay [4] and in [5].
Consider `Nc1ccc(S(=O)(=O)Nc2ccccc2)cc1`, for which the Potency result in [2] was “inactive”.
Regarding `COc1ccc2[nH]c(S(=O)Cc3ncc(C)c(OC)c3C)nc2n1` (stereo not drawn), the Potency entry in assay [1] and in assay [2] was “inactive” throughout.
Consider `NC1CCN(c2cccc(Cl)n2)CC1`, for which the Potency result in assay [1] and in [11] was “inactive” each time. The result in assay [3], in assay [4] and in [5] was inactive.
Take `CCCCN1CCCC[C@H]1C(=O)Nc1c(C)cccc1C`: the Potency result in [1] and in assay [2] was “inactive” each time.
Consider `COc1ccc(Cl)cc1C(=O)NCCc1ccc(S(=O)(=O)NC(=O)NC2CCCCC2)cc1`, for which, in [10], the result was inactive.
As for `Cc1cc2nc3c(=O)[nH]c(=O)nc-3n(C[C@H](O)[C@H](O)[C@H](O)CO)c2cc1C`, the activation in [7] is -9.36% (inactive). For the same molecule, the Potency was 5.96 µM (active) in [13] and 7.5 µM (active) in assay [12].
On to `O=S(=O)(O)NC1CCCCC1`, for which the activation in [8] was -0.941% (inactive).
Consider `COc1ccccc1O`, for which, in assay [6], the Potency entry was “inactive”. The activation in assay [7] is -3.15% (inactive) and 0.213% (inactive) and 1.06% (inactive); in assay [8], -1.13% (inactive) and -0.291% (inactive) and -0.304% (inactive). For the same molecule, the molecule was classed as inactive in assay [9].
As to `CC(C)(C)c1onc(OCP(=O)(O)O)c1CC(N)C(=O)O` (stereo not drawn), the Potency entry in assay [11] was “inactive”. Further, the call in assay [3], in assay [4] and in assay [5] was inactive.
Turning to `CN(C)CCOC(C)(c1ccccc1)c1ccccn1` (stereo not drawn), the Potency result in [11] and in assay [6] was “inactive” throughout. Further, the call in [3], in assay [4] and in [5] was inactive. Also, the activation in assay [7] is 2.16% (inactive).
With `CC(=O)OCC(=O)[C@@]1(O)CC[C@H]2[C@@H]3CCC4=CC(=O)CC[C@]4(C)[C@H]3C(=O)C[C@@]21C`, in assay [11], the Potency entry is “inactive”. In addition, the molecule was classed as inactive in assay [3], in assay [4] and in [5].
In the case of `NC(=O)c1ncn([C@@H]2O[C@H](CO)[C@@H](O)[C@H]2O)n1`, the Potency entry in [11] and in [6] was “inactive” each time. For the same molecule, the call in assay [4], in [5] and in assay [9] was inactive.
